PubChem BioAssay (NCATS)
Records with an inconclusive call do not appear. Activity calls are given as the source filed them. The call rests on the fitted dose curve; in most records, active means well fitted cell-killing curve with a large enough effect; inconclusive means small, poorly fitted or top-dose-only effect, or effect the other way; inactive means flat fitted curve, though single readings scatter. Where a SMILES comes first, the peptide text is derived from it. [ ]: non-standard residue; d: D form. ξ: configuration not given here. ξPhe(βξ-Me) = CC(c1ccccc1)C(N)C(=O)O; GABA = NCCCC(=O)O

Columns and labels:
Test in all cases: Primary qHTS to identify gynecologic anti-cancer compounds using libraries of approved drugs and bioactive compounds (AID 1345084); further: nearly all actives have a fitted effect of over 55% in size
Settings in all cases: Gynecologic cancer cell panel viability, ATPlite luminescence, 48 h; series mostly up to 57.5 µM
PA-1 = system: PA-1
Outline: (§1)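 Five-point cytotoxicity, 48 h drug exposure at 37 C, 5% CO2, on cells seeded 16 h beforehand. ATP content read by ATPlite luminescence.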

SKOV3 = system: SKOV3
Outline: as §1

Tov-21-G = system: Tov-21-G
Outline: as §1

Tov112D = system: Tov112D
Outline: as §1
On the % scale 0 is the no-effect control and ±100 the full control effect.

CCCOC(c1cc2nccc(C(=O)O)c2[nH]1)c1ccccc1Cl (stereo not given)
inactive: Potency (PA-1) | Potency (SKOV3) | Potency (Tov-21-G) | Potency (Tov112D)

CC(C)CNCc1ccc(-c2ccccc2S(=O)(=O)N2CCCC2)cc1
inactive: Potency (PA-1) | Potency (SKOV3) | Potency (Tov-21-G) | Potency (Tov112D)

CC1(C)CCC(C)(C)c2cc(C3(c4ccc(C(=O)O)cc4)OCCO3)ccc21
inactive: Potency (PA-1) | Potency (SKOV3) | Potency (Tov-21-G) | Potency (Tov112D)

COc1ccc(N2CCOCC2)c2sc(NC(=O)N3CCC(C)(O)CC3)nc12
inactive: Potency (PA-1) | Potency (SKOV3) | Potency (Tov-21-G) | Potency (Tov112D)

O=S(=O)(NC1CCC(c2cc(F)ccc2F)(S(=O)(=O)c2ccc(Cl)cc2)CC1)C(F)(F)F (stereo not given)
inactive: Potency (PA-1) | Potency (SKOV3) | Potency (Tov-21-G) | Potency (Tov112D)

CC1C=CC2CCCCC2C1CCC1CC(O)CC(=O)O1 (stereo not given)
inactive: Potency (PA-1) | Potency (SKOV3) | Potency (Tov-21-G) | Potency (Tov112D)

O=C(OCC1=CC(O)C2C=CO[C@@H](O[C@@H]3O[C@H](CO)[C@@H](O)[C@H](O)[C@H]3O)C12)c1ccccc1 (stereo not given in full)
inactive: Potency (PA-1) | Potency (SKOV3) | Potency (Tov-21-G) | Potency (Tov112D)

CCOC(=O)c1cc(C#N)c(N2CCC(C(=O)NS(=O)(=O)Cc3ccccc3)CC2)nc1C
inactive: Potency (PA-1) | Potency (SKOV3) | Potency (Tov-21-G) | Potency (Tov112D)

COC(=O)C1=CO[C@@H](O[C@@H]2O[C@H](CO)[C@@H](O)[C@H](O)[C@H]2O)C2C1C(=O)C[C@H]2C (stereo not given in full)
inactive: Potency (PA-1) | Potency (SKOV3) | Potency (Tov-21-G) | Potency (Tov112D)

COc1ccc([C@@]2(O)c3c(ccc4c3OC(C)(CCC=C(C)C)C=C4)NC(=O)[C@@H]2OC)cc1 (stereo not given in full)
inactive: Potency (PA-1) | Potency (SKOV3) | Potency (Tov-21-G) | Potency (Tov112D)

C/C=C/C=C/C(O)=C1\C(=O)[C@]2(C)C3C(C(=O)CC/C=C/C)=C(O)C4(C)C1[C@]1(C)O[C@@]4(O)[C@@]3(C)O[C@@]12O
inactive: Potency (PA-1) | Potency (SKOV3) | Potency (Tov-21-G) | Potency (Tov112D)

C[C@@H]1O[C@@H](O[C@H]2[C@H](OC(=O)[C@]34CCC(C)(C)C[C@H]3C3=CCC5[C@@]6(C)C[C@H](O)[C@H](O[C@@H]7O[C@H](CO)[C@@H](O[C@H]8OC[C@](O)(CO)[C@H]8O)[C@H](O)[C@H]7O)[C@@](C)(CO)C6[C@H](O)C[C@@]5(C)[C@]3(C)C[C@H]4O)OC[C@H](O)[C@@H]2O)[C@H](O)[C@H](O)[C@H]1O[C@@H]1OC[C@@H](O)[C@H](O[C@@H]2OC[C@](O)(CO)[C@H]2O)[C@H]1O (stereo not given in full)
inactive: activity change, negative = cytotoxicity (PA-1) 18.7% [at 6.55 µM] | activity change, negative = cytotoxicity (SKOV3) 13.1% [at 6.55 µM] | activity change, negative = cytotoxicity (Tov-21-G) -9.27% [at 6.55 µM] | activity change, negative = cytotoxicity (Tov112D) -0.812% [at 6.55 µM]

CC(C)C(N)C(=O)OCCOCn1cnc2c(=O)[nH]c(N)nc21 (stereo not given)
inactive: Potency (PA-1) | Potency (SKOV3) | Potency (Tov-21-G) | Potency (Tov112D)

C/C(=C\CCC1(C)C2CCC(C2)C1(C)O)C(=O)O (stereo not given)
inactive: Potency (PA-1) | Potency (SKOV3) | Potency (Tov-21-G) | Potency (Tov112D)

CC1NC(=O)CCCNC(=O)C(Cc2c[nH]c3ccccc23)NC(=O)C(C)NC(=O)C(C(C)C)NC(=O)C(C(C)c2ccccc2)NC(=O)C(C(C)C)NC1=O (stereo not drawn) (cyclo([GABA]AV[ξPhe(βξ-Me)]VAW); configuration not given here)
inactive: Potency (PA-1) | Potency (SKOV3) | Potency (Tov-21-G) | Potency (Tov112D)

C/C=C(/COC(=O)/C(C)=C/C)C(=O)OC(CC)c1ccc(OC)c(OC)c1 (stereo not given)
inactive: Potency (PA-1) | Potency (SKOV3) | Potency (Tov-21-G) | Potency (Tov112D)

CC1OC(OC2C(CO)OC(OCC3OC(OC(=O)C45CCC(C)(C)CC4C4=CCC6C7(C)CCC(OC8OC(CO)C(O)C(OC9OC(CO)C(O)C(O)C9O)C8O)C(C)(C)C7CCC6(C)C4(C)CC5)C(O)C(O)C3O)C(O)C2O)C(O)C(O)C1OC1OC(CO)C(O)C(O)C1O (stereo not given)
inactive: activity change, negative = cytotoxicity (PA-1) 2.62% [at 6.55 µM] | activity change, negative = cytotoxicity (SKOV3) 13.6% [at 6.55 µM] | activity change, negative = cytotoxicity (Tov-21-G) 3.67% [at 6.55 µM] | activity change, negative = cytotoxicity (Tov112D) -6.51% [at 6.55 µM]

COc1cc2c(cc1O)[C@H](c1ccc(O[C@@H]3O[C@H](CO)[C@@H](O)[C@H](O)[C@H]3O)c(OC)c1)[C@@H](CO)[C@](O)(CO)C2
inactive: Potency (PA-1) | Potency (SKOV3) | Potency (Tov-21-G) | Potency (Tov112D)

CC1(C(=O)O)CCCC2(C)C3CCC4CC3(CCC12)CC4=O (stereo not given)
inactive: Potency (PA-1) | Potency (SKOV3) | Potency (Tov-21-G) | Potency (Tov112D)

CC(=O)OC/C=C(\C)C(CC1C(C)=C(OC(C)=O)C(=O)C2C(C)(C)C(O)CCC12C)OC(C)=O (stereo not given)
inactive: Potency (PA-1) | Potency (SKOV3) | Potency (Tov-21-G) | Potency (Tov112D)

O=C(OC[C@@]1(O)CO[C@@H](O[C@H]2[C@H](Oc3ccc(O)cc3)O[C@H](CO)[C@@H](O)[C@@H]2O)[C@@H]1O)c1ccc(O)cc1
inactive: Potency (PA-1) | Potency (SKOV3) | Potency (Tov-21-G) | Potency (Tov112D)

COC(=O)[C@@H](O)[C@H]1[C@@]2(C)CC3(O)[C@@H](C(=O)[C@H]2O)[C@]24O[C@]25CC(=O)O[C@@H](c2ccoc2)[C@]5(C)CCC4[C@]13C (stereo not given in full)
inactive: Potency (PA-1) | Potency (SKOV3) | Potency (Tov-21-G) | Potency (Tov112D)

O=C(O)/C=C/c1ccc(O)c(O[C@@H]2O[C@H](CO)[C@@H](O)[C@H](O)[C@H]2O)c1
inactive: Potency (PA-1) | Potency (SKOV3) | Potency (Tov-21-G) | Potency (Tov112D)

C/C=C/c1cc(OC)c2c(c1)[C@@H](C)[C@@H](c1ccc(O)c(OC)c1)O2
inactive: Potency (PA-1) | Potency (SKOV3) | Potency (Tov-21-G) | Potency (Tov112D)

CC(C)(C)C(=O)CN1C(=O)[C@H](NC(=O)Nc2cccc(C(=O)O)c2)CN(C2CCCCC2)c2ccccc21
inactive: Potency (PA-1) | Potency (SKOV3) | Potency (Tov-21-G) | Potency (Tov112D)
